Data published in PubChem BioAssay AID1159580 (chemical genetic matrix, 2015).
Hit rate of the full screen: of about 5,500 compounds, about 2,000 (36%) were called active. Not shown: some 18% with an inconclusive outcome. Rule as the data show it: active = normalized growth mostly below about 0.91 (no sharp cut-off); inconclusive = no clear call, values can overlap the other calls; inactive = mostly above about 0.92. The list shows a part of the results.

Assay: chemical genetic growth profiling, strain panel (AID 1159580);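 also: tested at 20 µM; growth read once vehicle control cultures reached saturation at 30 °C; 1 = growth at the plate median or of vehicle wells; lower values mean less growth of the strain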
Conditions: S. cerevisiae deletion strains, growth OD

Measured: normalized growth

CC(=O)O[C@@H]1CC2C(C)(C)[C@@H](O)CC[C@]2(C)C2CC[C@@]3(C)[C@H](c4ccoc4)OC(=O)[C@H]4O[C@]43[C@@]21C (some centres not stated)
inactive: locus YAL021C, strain ccr4, hits give low values 1.02 | locus YAL026C, strain drs2, hits give low values 0.989 | locus YAL030W, strain snc1, hits give low values 0.996 | locus YBL061C, strain skt5, hits give low values 0.984 | locus YBR009C, strain hhf1, hits give low values 1 | locus YBR023C, strain chs3, hits give low values 0.991 | locus YBR171W, strain sec66, hits give low values 0.993 | locus YBR229C, strain ROT2, hits give low values 1.01 | locus YBR231C, strain swc5, hits give low values 0.995 | locus YBR279W, strain paf1, hits give low values 0.998 | locus YCL011C, strain gbp2, hits give low values 0.985 | locus YCL016C, strain dcc1, hits give low values 0.995 | locus YCL029C, strain bik1, hits give low values 0.997 | locus YCL061C, strain MRC1, hits give low values 0.994 | locus YCL069W, strain vba3, hits give low values 0.988 | locus YCR088W, strain abp1, hits give low values 0.988 | locus YDL005C, strain med2, hits give low values 0.988 | locus YDL035C, strain GPR1, hits give low values 0.967 | locus YDL040C, strain nat1, hits give low values 0.986 | locus YDL074C, strain BRE1, hits give low values 0.947 | locus YDL101C, strain DUN1, hits give low values 1.02 | locus YDL134C, strain PPH21, hits give low values 1 | locus YDL185W, strain tfp1, hits give low values 1 | locus YDL192W, strain arf1, hits give low values 0.964 | locus YDR001C, strain nth1, hits give low values 0.996 | locus YDR069C, strain doa4, hits give low values 1.01 | locus YDR101C, strain arx1, hits give low values 0.973 | locus YDR137W, strain rgp1, hits give low values 0.986 | locus YDR159W, strain sac3, hits give low values 0.964 | locus YDR162C, strain NBP2, hits give low values 0.987 | locus YDR195W, strain ref2 0.981 | locus YDR297W, strain sur2, hits give low values 1.01 | locus YDR318W, strain mcm21, hits give low values 0.99 | locus YDR334W, strain swr1, hits give low values 1.01 | locus YDR335W, strain msn5, hits give low values 0.995 | locus YDR388W, hits give low values 1.02 | locus YDR392W, strain spt3, hits give low values 0.968 | locus YDR502C, strain sam2, hits give low values 1 | locus YEL003W, strain gim4, hits give low values 0.987 | locus YEL037C, strain rad23, hits give low values 0.995 | locus YEL061C, strain CIN8 (second series), hits give low values 0.992 | locus YEL061C, strain CIN8, hits give low values 1 | locus YER015W, strain faa2, hits give low values 0.996 | locus YER016W, strain bim1, hits give low values 0.989 | locus YER110C, hits give low values 1.02 | locus YER111C, strain swi4, hits give low values 0.98 | locus YER155C, strain BEM2 (second series), hits give low values 1.01 | locus YER155C, strain BEM2, hits give low values 1.02 | locus YER167W, strain BCK2, hits give low values 0.996 | locus YFR010W, strain ubp6, hits give low values 0.993 | locus YGL078C, strain dbp3, hits give low values 1.02 | locus YGL086W, strain mad1, hits give low values 0.998 | locus YGL167C, strain pmr1, hits give low values 0.998 | locus YGL173C, strain kem1, hits give low values 0.998 | locus YGL227W, strain vid30, hits give low values 0.989 | locus YGL240W, strain doc1, hits give low values 0.966 | locus YGL248W, strain PDE1, hits give low values 1.01 | locus YGL253W, strain hxk2, hits give low values 0.95 | locus YGR135W, strain pre9, hits give low values 1.04 | locus YGR252W, strain gcn5, hits give low values 0.975 | locus YHR013C, strain ard1, hits give low values 0.988 | locus YHR027C, strain rpn1, hits give low values 0.983 | locus YHR030C, strain SLT2, hits give low values 1.01 | locus YHR079C, strain IRE1 (second series), hits give low values 1.01 | locus YHR079C, strain IRE1, hits give low values 1.02 | locus YHR094C, strain hxt1, hits give low values 1.01 | locus YHR129C, strain ARP1, hits give low values 1.01 | locus YHR142W, strain chs7, hits give low values 0.992 | locus YHR200W, strain rpn10, hits give low values 1.01 | locus YIL066C, strain RNR3, hits give low values 0.967 | locus YIL073C, strain SPO22, hits give low values 1.03 | locus YIL125W, strain kgd1, hits give low values 1.01 | locus YIR030C, strain dcg1, hits give low values 1 | locus YJL092W, strain hpr5, hits give low values 0.995 | locus YJL095W, strain BCK1 (second series), hits give low values 1.01 | locus YJL095W, strain BCK1, hits give low values 1.01 | locus YJL115W, strain asf1, hits give low values 0.997 | locus YJL129C, strain trk1, hits give low values 0.976 | locus YJL134W, strain LCB3, hits give low values 1.01 | locus YJL154C, strain vps35, hits give low values 0.994 | locus YJL164C, strain tpk1, hits give low values 1 | locus YJL166W, strain qcr8, hits give low values 0.988 | locus YJL168C, strain set2, hits give low values 1.01 | locus YJL187C, strain SWE1 (second series), hits give low values 1.02 | locus YJL187C, strain SWE1, hits give low values 0.991 | locus YJR043C, strain POL32, hits give low values 0.979 | locus YJR066W, strain TOR1, hits give low values 0.966 | locus YKL009W, strain mrt4, hits give low values 0.964 | locus YKL068W, hits give low values 1.01 | locus YKL085W, strain MDH1 (second series), hits give low values 1 | locus YKL085W, strain MDH1, hits give low values 1 | locus YKL160W, strain elf1, hits give low values 0.997 | locus YKR001C, strain vps1, hits give low values 1 | locus YKR026C, strain gcn3, hits give low values 1 | locus YKR091W, strain srl3, hits give low values 1 | locus YLL001W, strain dnm1, hits give low values 0.996 | locus YLL026W, hits give low values 0.997 | locus YLL041C, strain sdh2, hits give low values 0.997 | locus YLR027C, strain aat2, hits give low values 0.999 | locus YLR039C, strain RIC1, hits give low values 0.981 | locus YLR058C, strain SHM2, hits give low values 1 | locus YLR102C, strain apc9, hits give low values 1.01 | locus YLR113W, strain HOG1, hits give low values 0.968 | locus YLR221C, strain rsa3, hits give low values 0.987 | locus YLR258W, strain gsy2, hits give low values 1.01 | locus YLR262C, strain YPT6 (second series), hits give low values 0.967 | locus YLR262C, strain YPT6, hits give low values 0.974 | locus YLR268W, strain sec22, hits give low values 0.967 | locus YLR320W, strain mms22, hits give low values 0.989 | locus YLR330W, strain CHS5, hits give low values 0.999 | locus YLR342W, strain FKS1, hits give low values 0.992 | locus YLR357W, strain rsc2, hits give low values 1.03 | locus YLR370C, strain arc18, hits give low values 1.01 | locus YLR371W, strain rom2, hits give low values 1.03 | locus YLR384C, strain iki3, hits give low values 0.992 | locus YLR418C, strain cdc73, hits give low values 0.968 | locus YML016C, strain PPZ1, hits give low values 1.01 | locus YML032C, strain rad52, hits give low values 0.997 | locus YML120C, strain ndi1, hits give low values 1 | locus YML124C, strain tub3, hits give low values 1 | locus YMR058W, strain fet3, hits give low values 1.01 | locus YMR078C, strain ctf18, hits give low values 1.01 | locus YMR125W, strain sto1, hits give low values 1.02 | locus YMR129W, hits give low values 0.993 | locus YMR205C, strain PFK2, hits give low values 0.993 | locus YMR223W, strain ubp8, hits give low values 1.01 | locus YMR231W, strain pep5, hits give low values 0.959 | locus YMR307W, strain GAS1, hits give low values 0.953 | locus YNL067W, strain RPL9B, hits give low values 1.05 | locus YNL071W, strain lat1, hits give low values 0.993 | locus YNL153C, strain GIM3, hits give low values 1.04 | locus YNL183C, strain NPR1, hits give low values 0.976 | locus YNL209W, strain ssb2, hits give low values 0.992 | locus YNL233W, strain BNI4, hits give low values 1.01 | locus YNL248C, strain rpa49, hits give low values 0.995 | locus YNL250W, strain rad50, hits give low values 1.04 | locus YNL271C, strain bni1, hits give low values 0.999 | locus YNL298W, strain CLA4, hits give low values 0.991 | locus YNL307C, strain MCK1, hits give low values 1.01 | locus YNL322C, strain KRE1 (second series), hits give low values 0.989 | locus YNR049C, strain mso1, hits give low values 0.994 | locus YNR052C, strain pop2, hits give low values 1.02 | locus YOL006C, strain TOP1, hits give low values 0.891 | locus YOL012C, strain htz1 1.11 | locus YOL147C, strain pex11, hits give low values 0.996 | locus YOR001W, strain rrp6, hits give low values 0.981 | locus YOR061W, strain CKA2, hits give low values 0.985 | locus YOR069W, strain VPS5, hits give low values 1.01 | locus YOR070C, strain gyp1, hits give low values 0.988 | locus YOR080W, strain dia2, hits give low values 0.99 | locus YOR083W, strain WHI5, hits give low values 1 | locus YOR106W, strain vam3, hits give low values 0.984 | locus YOR136W, strain idh2, hits give low values 1 | locus YOR144C, strain elg1, hits give low values 1 | locus YOR184W, strain ser1, hits give low values 0.949 | locus YOR231W, strain MKK1, hits give low values 0.998 | locus YOR265W, strain rbl2, hits give low values 1 | locus YOR270C, strain vph1, hits give low values 0.912 | locus YOR290C, strain snf2, hits give low values 0.978 | locus YOR316C, strain cot1, hits give low values 1.01 | locus YPL051W, strain arl3, hits give low values 1.01 | locus YPL078C, strain atp4, hits give low values 0.991 | locus YPL106C, strain sse1, hits give low values 1.01 | locus YPL240C, strain hsp82, hits give low values 0.989 | locus YPL241C, strain CIN2, hits give low values 1 | locus YPL256C, strain CLN2, hits give low values 1.06 | locus YPR119W, strain clb2, hits give low values 1.02 | locus YPR141C, strain kar3, hits give low values 1.01 | locus YPR163C, strain tif3, hits give low values 1 | locus YPR167C, strain met16, hits give low values 1 | strain wtn01, hits give low values 0.976
active: locus YBR021W, strain FUR4, hits give low values 0.823
